# Reference: PubChem BioAssay (NCATS)
# Assay: qHTS profiling of the MIPE4 collection as inhibitors of Plasmodium falciparum (DD2) proliferation (Rep 2) (AID 743346)
# Conditions: P. falciparum Dd2 in erythrocytes, SYBR Green DNA, 72 h; at 28.5 µM unless noted
# Description: Plasmodium falciparum is a virulent malarial parasite that kills 1-2 million people worldwide each year. Transmitted by mosquitoes, the sporozoite form of the parasite enters the blood stream to infect hepatocytes, where they become merozoites that infect red blood cells (erythrocytes). Within erythrocytes, merozoites begin a […] cycle of growth and division, after which the parasite is released to infect new red blood cells. Gametocytes, which form within erythrocytes as well, circulate in the bloodstream and are ingested by the mosquito, thereby completing the life cycle. To profile malarial isolates for differential chemical responses and to identify inhibitors of malarial growth, an assay that measures P. falciparum growth and replication within erythrocytes was employed. This assay uses a DNA binding fluorescent dye (SYBR Green) to detect parasite DNA following cell lysis. Because mature erythrocytes lack DNA, only Plasmodium-derived DNA is detected.
# The SYBR Green viability assay was adapted from a method described previously (Plouffe et al., 2008). For screening 3 ul culture medium was dispensed into 1536 well black clear bottom plates (Aurora Biotechnologies) using a Multidrop Combi (Thermo Fisher Scientific Inc.), 23 nL compounds in DMSO were added by a pin tool (Kalypsys), and 5 ul of erythrocytes infected with P. falciparum (0.3% parasitemia, 2.5% hematocrit final concentration) were added. The plates were incubated at 37 C in a humidified incubator in 5% CO2 for 72 h, and 2 ul lysis buffer (20 mM Tris HCl, 10 mM EDTA, 0.16% saponin, 1.6% triton X, 10X SYBR Green I supplied as 10,000X […] by Invitrogen) was added to each well. The plates were mixed for 25 sec with gentle shaking and incubated overnight at room temperature in the dark. The following morning, fluorescence intensity at 485(14) nm excitation and 535(25) nm emission wavelengths was measured on an EnVision (Perkin Elmer) plate reader. Plate reads were normalized relative to the control inhibitor (0.29 uM artemisinin) and vehicle (DMSO) wells present on each plate and then corrected by an algorithm using vehicle-only control plates at the beginning and end of the compound plate stack.
row,Compound,"parasite growth, % of control (lower = inhibition) [%]"
1,CCC(=O)O[C@]1(C(=O)SCF)[C@H](C)C[C@H]2[C@@H]3C[C@H](F)C4=CC(=O)C=C[C@]4(C)[C@@]3(F)[C@@H](O)C[C@@]21C,44.9
2,CCCCc1oc2ccc(NS(C)(=O)=O)cc2c1C(=O)c1ccc(OCCCN(CCCC)CCCC)cc1,18.2
3,Cc1nnc(C(=O)NC(C)(C)c2nc(C(=O)NCc3ccc(F)cc3)c(O)c(=O)n2C)o1,81.9
4,Cn1c(=O)c2c(ncn2CC(O)CO)n(C)c1=O (stereo not given),96.6
5,CN(CCOc1ccc(CC2SC(=O)NC2=O)cc1)c1ccccn1 (stereo not given),95.7
6,CC(C)C[C@H](NC(=O)[C@H](CCc1ccccc1)NC(=O)CN1CCOCC1)C(=O)N[C@@H](Cc1ccccc1)C(=O)N[C@@H](CC(C)C)C(=O)[C@@]1(C)CO1,9.09
7,CC(C)(Sc1cc(C(C)(C)C)c(O)c(C(C)(C)C)c1)Sc1cc(C(C)(C)C)c(O)c(C(C)(C)C)c1,24.6
8,NC1(c2ccc(-c3nc4ccn5c(=O)[nH]nc5c4cc3-c3ccccc3)cc2)CCC1,7.57
9,COc1cc(NS(=O)(=O)c2ccc(N)cc2)nc(OC)n1,87.6
10,CCOC(=O)[C@H](CCc1ccccc1)N[C@H]1CCc2ccccc2N(CC(=O)O)C1=O,22.6
11,CCC(=O)O[C@]1(C(=O)CCl)[C@@H](C)C[C@H]2[C@@H]3CCC4=CC(=O)C=C[C@]4(C)[C@@]3(F)[C@@H](O)C[C@@]21C,8.54
12,Cc1onc(-c2ccccc2Cl)c1C(=O)N[C@@H]1C(=O)N2[C@@H]1SC(C)(C)[C@@H]2C(=O)O,79
13,CN(C)CCc1c[nH]c2ccc(C[C@H]3COC(=O)N3)cc12,73.2
14,CCOc1cc(N)c(Cl)cc1C(=O)NCC1CN(Cc2ccc(F)cc2)CCO1 (stereo not given),178
15,N[C@@H](C(=O)N[C@@H]1C(=O)N2C(C(=O)O)=C(Cl)CS[C@H]12)c1ccccc1,115
16,CC(C)C1CCC(C(=O)N[C@H](Cc2ccccc2)C(=O)O)CC1 (stereo not given in full),109
17,C[C@@H](NCCCc1cccc(C(F)(F)F)c1)c1cccc2ccccc12,10.9
18,CC(C)OC(=O)C(C(=O)OC(C)C)=C1SC=CS1,72.6
19,CCN[C@H]1C[C@H](C)S(=O)(=O)c2sc(S(N)(=O)=O)cc21,117
20,COc1cc([C@@H]2c3cc4c(cc3[C@H](O)[C@H]3COC(=O)[C@H]23)OCO4)cc(OC)c1OC,10.2

row,Compound,"parasite growth, % of control (lower = inhibition) [%]"
1,NNC(=O)c1ccncc1,8.5
2,CN(C)c1ccc(C(=C2C=CC(=[N+](C)C)C=C2)c2ccc(N(C)C)cc2)cc1,6.31
3,COc1cc2c(Nc3ccc(Br)cc3F)ncnc2cc1OCC1CCN(C)CC1,12.4
4,O=C(NCC1CN(c2ccc(N3CCOCC3=O)cc2)C(=O)O1)c1ccc(Cl)s1 (stereo not given),80.7
5,CCCCOc1ccc(CC(=O)NO)cc1,16.4
6,CCOC(=O)[C@H](CCc1ccccc1)N[C@H]1CS[C@H](c2cccs2)CN(CC(=O)O)C1=O,6.49
7,COc1ncnc(NS(=O)(=O)c2ccc(N)cc2)c1OC,99.5
8,COc1c(N2CCNC(C)C2)c(F)cc2c(=O)c(C(=O)O)cn(C3CC3)c12 (stereo not given),23.4
9,CCOCC(O)COc1ccc(NC(=O)CC[S+](C)C)cc1 (stereo not given),97.7
10,CN(Cc1cc(Br)cc(Br)c1N)C1CCCCC1,25.7
11,CCOC(=O)c1ccc(C#Cc2ccc3c(c2)C(C)(C)CCS3)nc1,29.1
12,COc1ccc2c(c1)c(CC(=O)OCC(=O)O)c(C)n2C(=O)c1ccc(Cl)cc1,68.6
13,CCCN[C@H]1CCc2nc(N)sc2C1,8.29
14,NC(=O)c1cccc(N)c1,93.2
15,Oc1c(Cl)cc(Cl)c2cccnc12,45.4
16,COC(c1ccccc1)(c1ccccc1)[C@H](Oc1nc(C)cc(C)n1)C(=O)O,81.2
17,O=C(O)c1cccnc1,95.2
18,NC(=O)c1cccnc1,122
19,O=c1cc(O)c(Cl)c[nH]1,20.4
20,CNS(=O)(=O)CCc1ccc2[nH]cc(C3CCN(C)CC3)c2c1,92.8
